MITF inh: inhibitors of human MITF. O75030. AlphaScreen MITF homodimerization, bead proximity signal. inhibition, % at 2.6 µM. 650,000 tested, 0.91% active; in the data active = inhibition above about 50%;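 note: 0% = vehicle wells with protein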
Target sequence (O75030 whole entry, looked up): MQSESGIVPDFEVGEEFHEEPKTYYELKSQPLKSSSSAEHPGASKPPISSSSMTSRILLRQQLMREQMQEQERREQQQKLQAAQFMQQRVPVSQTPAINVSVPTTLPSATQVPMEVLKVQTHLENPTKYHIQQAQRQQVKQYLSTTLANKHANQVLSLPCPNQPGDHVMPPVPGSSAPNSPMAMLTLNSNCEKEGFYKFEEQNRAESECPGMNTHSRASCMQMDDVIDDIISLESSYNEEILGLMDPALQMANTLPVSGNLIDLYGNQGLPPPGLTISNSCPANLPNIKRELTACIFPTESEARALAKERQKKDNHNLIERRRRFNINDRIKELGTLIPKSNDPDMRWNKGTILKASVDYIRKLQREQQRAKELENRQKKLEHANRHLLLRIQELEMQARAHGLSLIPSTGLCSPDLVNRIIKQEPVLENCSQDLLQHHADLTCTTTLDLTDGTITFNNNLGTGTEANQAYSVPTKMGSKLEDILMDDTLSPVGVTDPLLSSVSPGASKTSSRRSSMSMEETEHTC
FBW7 act: human FBW7 E3 ligase activation, primary screen | Q969H0 | AlphaScreen FBW7–phospho-cyclin E peptide binding, activator screen | normalized activity (activation), % at 26.1 µM | 650,000 tested, 0.13% active | AID 1259310; in the data active = normalized activity above about 1.9%;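 note: purified mutant Fbw7 with reduced substrate affinity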
GPR151 ag: activators of human GPR151. Q8TDV0. PathHunter beta-arrestin GPR151 cells, luminescence. activation, % at 11.2 µM. 650,000 tested, 1% active; in the data active = activation above about 4.9%;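 note: 0% = median of compound wells and 100% = cells with positive control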
TEAD-YAP inh: TEAD-YAP interaction inhibition; HEK-TIYL cells, TEAD-Gal4/YAP UAS-luciferase luminescence; inhibition, % at 9.12 µM; 640,000 tested, 1.4% active; AID 1259422; in the data active = inhibition above about 32%;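 note: 0% = median of test compound wells and 100% = reference inhibitor wells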
* = called active by the depositor. A selection: hits, their analogues and other compounds. The true share with any hit is near 3.5%.

SMILES	MITF inh	FBW7 act	GPR151 ag	TEAD-YAP inh
CCCSc1nnc2[nH]c(=O)c(C)c(C)n12	9.7	-0.2	-2.0	-1.1
COc1cccc(C(=O)NC(c2ccco2)c2cc(Cl)c3cccnc3c2O)c1 (stereo not given)	24.6	-0.3	-0.1	79.0*
COc1ccccc1-n1c(=O)[nH]c2c(C(N)=O)nc(-c3cccc(F)c3)nc21	6.5	0.2	0.6	-0.9
N/C(=N\c1nc(C(F)(F)F)cc(=O)[nH]1)Nc1ccc(I)cc1	-5.6	-0.1	-0.5	45.0*
O=C1C2CC3CC1CC(C(=O)N1CCOCC1)(C3)C2	-24.6	0.0	-1.0	11.0
Cc1ccc(Cl)c(OCC(=O)Nc2nccs2)c1	9.9	0.0	0.0	56.1*
CCc1ccccc1N1C(=O)c2ccccc2S1(=O)=O	16.8	0.4	-1.0	14.2
N#CC1=C(N)Oc2cc(N)ccc2C1c1cccc([N+](=O)[O-])c1 (stereo not given)	-2.2	0.3	1.4	40.4*
O=C(Nc1ccc(S(=O)(=O)C(F)F)cc1)c1cc(F)c(F)c(F)c1F	8.4	0.1	-0.1	36.9*
CC(=O)NC1=NN(C(C)=O)C(C)(c2ccc(NC(C)=O)cc2)S1 (stereo not given)	-5.2	0.2	-0.1	4.2
COc1ccc(Nc2nc(NCc3cccc(C(F)(F)F)c3)c3cc(OC)c(OC)cc3n2)cc1	7.8	-0.2	1.7	16.7
O=C(Cn1c2ccccc2n2nc(-c3cccs3)nc12)c1ccccc1	-3.2	-0.2	0.5	-6.8
C=CCN(CC=C)C(=S)Nc1sc(C)c(C)c1C(=O)OC	7.5	-0.1	-0.8	-1.7
Cc1ccc(C(=O)N/N=C/c2c(O)ccc3ccccc23)cn1	55.2*	-0.1	-0.7	80.2*
COC(=O)Nc1ccc(S(=O)(=O)N2c3ccccc3CCC2C)cc1 (stereo not given)	-8.1	0.1	1.4	52.6*
Cc1cccc(NC(=O)CSc2nc3c(c(=O)n2C)SCC3)c1C	3.1	0.0	-0.7	37.1*
O=C(N/N=C/c1ccc(O)cc1)c1n[nH]c2c1CCC2	-12.6	0.0	-4.3	58.7*
O=C(c1cc([N+](=O)[O-])cc([N+](=O)[O-])c1)n1cnc2ccccc21	20.8	1.0	-0.9	-7.2
O=C(CCCc1ccccc1)Nc1cc([N+](=O)[O-])ccc1F	-3.8	0.1	0.9	13.5
COc1cc(C(=O)NCc2n[nH]c(=S)n2-c2ccc(Br)cc2)cc(OC)c1OC	15.6	0.0	1.3	-2.1
CC1CC(C)CN(C(=O)c2ccc(N3CC4CC(C3)c3cccc(=O)n3C4)c(NC(=O)c3cccs3)c2)C1 (stereo not given)	9.3	0.3	-0.9	-11.3
CC(=O)Nc1ccc(NC(=O)c2ccnc(-c3cccs3)c2)cc1	28.5	-0.1	-0.3	-0.3
CCOC(=O)c1[nH]c(C)c(C(=O)c2ccc(C)cc2)c1C	6.3	-0.1	1.3	33.8*
CCOc1cc(/C=C2\SC(=S)N(C(CC(=O)O)C(=O)O)C2=O)ccc1O (stereo not given)	13.6	0.4	-1.1	-3.7
CC1CCCCN1C(=O)COc1ccc(S(=O)(=O)N2CCCC2)cc1[N+](=O)[O-] (stereo not given)	19.6	0.3	0.1	1.6
SMILES	MITF inh	FBW7 act	GPR151 ag	TEAD-YAP inh
COC(=O)C1=C(C)N(Cc2ccco2)C(=O)/C1=C\c1cc(C)n(-c2ccccc2F)c1C	72.2*	-0.3	-0.3	-9.7
COC(=O)c1cc2c(=O)n3cccc(C)c3nc2n(Cc2ccc(C)cc2)c1=N	-4.7	-0.3	-0.6	-3.5
O=c1[nH]c(=O)n(-c2ccccc2F)c(O)c1/C=C1\C=CC=N1	12.7	0.0	-0.1	57.2*
CCSc1nnc(C2CCCN(C(=O)C3CCCO3)C2)n1C (stereo not given)	-12.4	-0.1	0.4	-7.4
COc1cc(NC(=O)c2cccc(-c3ccc(C(N)=O)cc3)n2)cc(OC)c1OC	-8.7	-0.2	-1.2	34.5*
CCOC(=O)N1CCN(CC(O)COC(C)C)CC1 (stereo not given)	-3.8	0.0	-0.6	0.5
CC(C)(CN1CCN(CCO)CC1)NS(=O)(=O)c1ccc(Cl)cc1	-7.0	0.0	-1.3	0.0
Cc1ccccc1-c1nc2cc(NC(=O)c3cc([N+](=O)[O-])ccc3Cl)ccc2o1	-10.2	-0.1	0.3	33.3*
Cn1c(=O)c2c(nc(OC/C=C\c3ccccc3)n2C)n(C)c1=O	14.0	-0.1	-0.8	9.4
CC1=C(C(=O)OCCc2ccccc2)C(c2ccc(Br)s2)NC(=O)N1C (stereo not given)	4.4	0.1	-0.9	-7.3
CCCC(=O)Nc1c(C(=O)Nc2ccc(F)c(F)c2)oc2ccccc12	-3.1	0.1	-1.8	3.5
O=S(=O)(c1ccc(C2=CSC3=NCCN23)cc1)N1CCOCC1	-4.4	-0.1	-0.7	-0.1
CC(=O)C1=C(C)NC(SCC(=O)c2ccc(C)c(C)c2)=C(C#N)C1c1ccco1 (stereo not given)	22.9	1.9*	-0.4	8.9
O=C(CCCCCN1C(=O)c2ccccc2C1=O)Nc1ccccc1	2.8	0.0	-0.2	-8.1
O=C(C(=O)N1CCN(Cc2ccc3c(c2)OCO3)CC1)N1CCN(Cc2ccc3c(c2)OCO3)CC1	-11.3	0.8	-2.0	1.6
Cn1ncc2cc(Nc3nccc(-c4cncc(N5CCOCC5)c4)n3)ccc21	-0.1	-0.2	0.2	68.7*
Cc1cc(NC(=O)c2cc(Cl)ccc2Cl)n(-c2nc3c(cnn3-c3ccc(F)cc3)c(=O)[nH]2)n1	-14.0	-0.2	-0.9	-3.5
CCOc1ccc(C(=O)NC(=S)Nc2nc(-c3ccccc3)cs2)cc1	-2.1	-0.1	-1.2	-8.2
c1csc(CNc2ncnc3sccc23)c1	4.4	-0.1	1.5	32.4*
COc1ccccc1N1C(=O)/C(=C\c2cccn2C)C(=O)NC1=S	55.7*	0.4	0.2	14.1
Cc1cccc(OCC(=O)Nc2ccc(-c3nc4ccccc4o3)cc2)c1C	8.7	0.1	-1.1	-4.8
Cc1oc2cc(OS(C)(=O)=O)ccc2c(=O)c1-c1ccc(Br)cc1	0.8	0.0	3.2	34.0*
Cc1nc2c(=O)sc3ccccc3c2n1C	3.1	0.1	-1.8	-3.9
C/C(=N/NC(=O)c1ccc([N+](=O)[O-])cc1)c1ccc(O)cc1O	-7.1	-1.0	-1.4	84.0*
CC1=C(C(=O)OC(C)C)C(c2cccs2)C2=C(CC(c3cccs3)CC2=O)N1 (stereo not given)	-6.1	0.0	0.1	37.2*
COCCCNC(=O)c1cc2c(=O)n3cccc(C)c3nc2n1C	9.5	0.0	2.1	55.9*

Source: PubChem (The Scripps Research Institute Molecular Screening Center)
